Consider 6 sequences from publication PMC11574364.

Targets include RBMXL3 (Homo sapiens, UniProt Q8N7X1); ROD1(3-4) (Homo sapiens, UniProt O95758); snRNP 70 (Homo sapiens, UniProt P08621); SRRP35 (Homo sapiens, UniProt Q8WXF0); RDBP (Homo sapiens, UniProt P18615).
Common to all, as to assay: protein domain microarray probed with biotinylated miRNA; Domain array: 20 mM Tris-HCl pH 7.4, 200 mM KCl, 0.2 mM EDTA, 0.05% NP40, 2 ug/ul heparin, overnight 4 C. ORF array: PBS pH 7.0 with RNase inhibitor, 100 ng RNA; high values mean tight binding
What all share (settings): ssRNA

The next test has as its target T1, MASK-BP3 (Homo sapiens, UniProt Q8IWZ3).
T1 sequence: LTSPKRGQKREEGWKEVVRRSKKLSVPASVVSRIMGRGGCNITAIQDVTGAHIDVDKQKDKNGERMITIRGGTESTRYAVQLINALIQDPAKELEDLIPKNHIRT

Another test concerns the target T2, TRA2A (Homo sapiens, UniProt Q13595).
T2 sequence: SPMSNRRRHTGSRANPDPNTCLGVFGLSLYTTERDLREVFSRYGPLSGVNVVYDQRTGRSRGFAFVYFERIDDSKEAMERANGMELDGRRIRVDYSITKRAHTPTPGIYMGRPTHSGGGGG

A further test concerns the target T3, SFRS7 (Homo sapiens, UniProt Q16629).
T3 sequence: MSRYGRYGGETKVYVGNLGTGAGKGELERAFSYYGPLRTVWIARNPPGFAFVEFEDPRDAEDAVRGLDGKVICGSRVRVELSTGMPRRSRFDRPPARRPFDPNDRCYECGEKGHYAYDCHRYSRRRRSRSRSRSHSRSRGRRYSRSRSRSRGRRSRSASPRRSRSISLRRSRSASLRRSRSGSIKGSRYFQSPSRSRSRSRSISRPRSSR

The next test concerns the target T4, PSPC1 (Homo sapiens, UniProt Q8WXF1).
T4 sequence: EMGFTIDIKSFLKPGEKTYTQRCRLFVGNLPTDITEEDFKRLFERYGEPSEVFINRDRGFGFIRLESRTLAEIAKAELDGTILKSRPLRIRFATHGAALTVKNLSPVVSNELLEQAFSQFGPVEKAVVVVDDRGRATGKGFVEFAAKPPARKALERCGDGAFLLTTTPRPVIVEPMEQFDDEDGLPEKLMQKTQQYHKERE

Another test concerns the target T5, TDRD10 (Homo sapiens, UniProt Q5VZ19).
T5 sequence: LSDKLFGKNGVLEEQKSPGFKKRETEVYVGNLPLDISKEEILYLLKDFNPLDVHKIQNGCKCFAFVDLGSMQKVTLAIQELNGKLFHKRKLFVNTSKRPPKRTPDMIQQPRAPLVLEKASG

Chain of SRRP35 (Q8WXF0 1-120): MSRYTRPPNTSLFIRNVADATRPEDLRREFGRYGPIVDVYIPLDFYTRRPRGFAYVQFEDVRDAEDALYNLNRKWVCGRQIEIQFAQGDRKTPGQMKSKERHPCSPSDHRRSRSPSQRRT
Chain of RBMXL3 (Q8N7X1 1-110): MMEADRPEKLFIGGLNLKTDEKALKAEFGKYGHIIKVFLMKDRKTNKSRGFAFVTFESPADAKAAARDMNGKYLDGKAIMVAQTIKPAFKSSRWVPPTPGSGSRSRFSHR
Chain of snRNP 70 (P08621 80-205): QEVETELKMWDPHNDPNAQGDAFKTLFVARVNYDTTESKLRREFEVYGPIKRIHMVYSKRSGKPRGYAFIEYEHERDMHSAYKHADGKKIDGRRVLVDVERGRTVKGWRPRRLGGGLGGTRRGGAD
Chain of ROD1(3-4) (O95758 340-552): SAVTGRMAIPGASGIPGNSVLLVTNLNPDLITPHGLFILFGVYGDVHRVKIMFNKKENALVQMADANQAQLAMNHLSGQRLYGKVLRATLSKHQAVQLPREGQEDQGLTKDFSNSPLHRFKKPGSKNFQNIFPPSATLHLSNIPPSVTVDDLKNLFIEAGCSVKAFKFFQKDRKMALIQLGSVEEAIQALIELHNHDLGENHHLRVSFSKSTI
Chain of RDBP (P18615 240-355): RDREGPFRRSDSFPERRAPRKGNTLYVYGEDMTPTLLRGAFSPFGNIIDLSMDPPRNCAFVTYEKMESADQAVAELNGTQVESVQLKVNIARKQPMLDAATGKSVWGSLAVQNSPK

UGAGGUAGUAGGUUGUAUAGUU: the binding signal came to 500 ± 52.7 fluorescence intensity in the test with RBMXL3; 92.7 ± 10.2 fluorescence intensity with ROD1(3-4); 26.2 ± 1.21 fluorescence intensity in the test with MASK-BP3; 25 ± 0.552 fluorescence intensity in the test with TRA2A; 896.5 ± 2.67 fluorescence intensity with SFRS7; 179 ± 52.5 fluorescence intensity with snRNP 70. For the same sequence, the figures for the binding signal with SRRP35 and with RDBP were 206 ± 15.3 fluorescence intensity and 25 ± 1.67 fluorescence intensity, respectively.

As for AGAGGUAGUAGGUUGCAUAGUU, the binding signal in the test with RBMXL3 stood at 1850 ± 54 fluorescence intensity; with ROD1(3-4), 331 ± 55.6 fluorescence intensity; in the test with PSPC1, 38.8 ± 3.2 fluorescence intensity; with TDRD10, 85.7 ± 8.76 fluorescence intensity; with MASK-BP3 it was 50.1 ± 3.32 fluorescence intensity; in the test with TRA2A it was 230 ± 12.5 fluorescence intensity. In addition, the binding signal worked out at 2902 ± 20.8 fluorescence intensity in the test with SFRS7, 899.9 ± 8.8 fluorescence intensity with snRNP 70, 735 ± 23.2 fluorescence intensity with SRRP35 and 47.7 ± 4.8 fluorescence intensity in the test with RDBP.

Turning to UAGCUUAUCAGACUGAUGUUGA, the binding signal was 308 ± 16.9 fluorescence intensity in the test with RBMXL3; 94.4 ± 48.7 fluorescence intensity with ROD1(3-4); 1190 ± 28.1 fluorescence intensity in the test with SFRS7; 44 ± 10.4 fluorescence intensity with snRNP 70; 54.02 ± 0.29 fluorescence intensity with SRRP35; 20.3 ± 0.262 fluorescence intensity with RDBP.

Regarding CAGUGCAAUGAUGAAAGGGCAU, the binding signal stood at 1130 ± 24.3 fluorescence intensity with RBMXL3; 241 ± 7.52 fluorescence intensity with ROD1(3-4); 33.1 ± 2.64 fluorescence intensity with TDRD10; 42.16 ± 0.219 fluorescence intensity with MASK-BP3; 126 ± 1.75 fluorescence intensity with TRA2A; 2185 ± 2.91 fluorescence intensity in the test with SFRS7. The binding signal with snRNP 70 is 453 ± 34.9 fluorescence intensity; with SRRP35, 882 ± 24.2 fluorescence intensity; in the test with RDBP, 43.1 ± 3.73 fluorescence intensity.

With UGAGGUAGUAGGUUGUGUGGUU, the binding signal with RBMXL3 was determined as 1280 ± 38.3 fluorescence intensity; with ROD1(3-4) it was 569 ± 20.9 fluorescence intensity; with PSPC1, 84.7 ± 9.68 fluorescence intensity; in the test with TDRD10, 210 ± 41.3 fluorescence intensity; in the test with MASK-BP3, 131 ± 1.63 fluorescence intensity; in the test with TRA2A, 341 ± 41.5 fluorescence intensity. Moreover, the binding signal worked out at 1968 ± 10.4 fluorescence intensity with SFRS7, 1170 ± 58.7 fluorescence intensity with snRNP 70, 643.6 ± 5.9 fluorescence intensity with SRRP35 and 78.9 ± 4.14 fluorescence intensity with RDBP.

As to UGAGGUAGUAGGUUGUAUGGUU, the binding signal in the test with RBMXL3 is 1320 ± 44.2 fluorescence intensity; in the test with ROD1(3-4) it was 385 ± 82.6 fluorescence intensity; with PSPC1, 26.1 ± 0.75 fluorescence intensity; with TDRD10 it was 161 ± 58.1 fluorescence intensity; in the test with MASK-BP3 it was 71.6 ± 1.19 fluorescence intensity; with TRA2A, 311 ± 4.77 fluorescence intensity. Besides, the binding signal was determined as 2173 ± 16.3 fluorescence intensity with SFRS7, 1010 ± 40.3 fluorescence intensity with snRNP 70, 570 ± 27.1 fluorescence intensity with SRRP35 and 52.2 ± 3.22 fluorescence intensity in the test with RDBP.
